Activity calls are given as the source filed them.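 Rule for the calls, unless noted: active = inhibition above 20% together with a positive visual image hit; inconclusive = visual image hit but inhibition not above 20%; inactive = no visual image hit.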
Key:
[1] = inhibitors of TNFa-induced NFkB p65 translocation, primary screen, imaging, HUVEC, MLSMR starter and 10KST1 sets (AID 438); details: HUVEC TNFa-induced p65 nuclear translocation; cell count: measured here: nuclei count (cytotoxicity indicator), at 2.08 µM; inhibition: at 2 µM, stronger effect = higher value, 0% TNFa-plus-vehicle, 100% no-TNFa wells;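 note: compound added about 3h40 before a 20 min TNFalpha stimulation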;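 for inhibition: signal is the nuclear over cytoplasmic p65 intensity ratio per well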
[2] = reduction of polyQ htt aggregates in cells – imaging, exon1htt(103Q)mCFP cells, high-content imaging, primary screen (AID 483;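 active = visual image review flags a hit and inhibition of aggregation exceeds 20%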;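 note: compound exposure lasted 3 days before fixation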;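 for nuclei count: percent of the per-plate median nuclei count of sample wells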); details: exon1htt(103Q)mCFP cell line, aggregate imaging, at 2 µM; inhibition of aggregation: stronger effect = higher value; nuclei count: measured here: cell count, toxicity
[3] = endothelial E-selectin expression blockers – imaging, HUVEC, immunofluorescence, MLSMR starter and 10KST1 sets, primary screen (AID 487;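 active = visually confirmed hit in the image check and inhibition above 20%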;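 for inhibition: signal is fraction of cell area covered by stained E-selectin grains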;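 for nuclei count: 100% = median nuclei count of all wells on the same plate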); details: HUVEC TNFalpha-induced E-selectin immunofluorescence imaging, at 2 µM; inhibition: stronger effect = higher value; nuclei count: measured here: cell number, toxicity
[4] = target: Voltage-gated potassium channel subunit beta-2 (Rattus norvegicus) (UniProt P62483); test: inhibitors of rat Kvbeta2 reductase activity – biochemical, NADPH fluorescence, primary screen (AID 622;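 active = fluorescence slope higher than the sample average by over 3 SD, cut at about -0.22 in these data, passing the limit was not always enough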;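 note: slope of raw intensity against log time taken from 70 to 1610 s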); details: recombinant KvBeta, 4-cyanobenzaldehyde reduction, at 10 µM, stronger effect = higher value
Sequence of Voltage-gated potassium channel subunit beta-2 (Rattus norvegicus) (P62483 whole entry, looked up): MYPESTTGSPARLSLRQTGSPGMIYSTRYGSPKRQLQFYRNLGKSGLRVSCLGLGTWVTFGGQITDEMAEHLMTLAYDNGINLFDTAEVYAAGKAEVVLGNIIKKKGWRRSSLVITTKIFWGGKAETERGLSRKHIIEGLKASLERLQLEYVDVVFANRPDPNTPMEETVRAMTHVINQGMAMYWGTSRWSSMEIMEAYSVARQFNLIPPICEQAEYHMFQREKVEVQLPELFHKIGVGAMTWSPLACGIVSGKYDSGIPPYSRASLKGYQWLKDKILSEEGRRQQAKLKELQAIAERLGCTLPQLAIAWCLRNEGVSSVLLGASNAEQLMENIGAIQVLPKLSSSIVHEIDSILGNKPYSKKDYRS

[5] = target: Voltage-gated potassium channel subunit beta-2 (Rattus norvegicus) (UniProt P62483); test: enhancers of rat Kvbeta2 NADPH turnover – biochemical, NADPH fluorescence, primary screen (AID 623;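 active = NADPH fluorescence slope more negative than the mean of all samples by about 3 SD, 99.7% confidence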;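 note: fluorescence intensity change per second fitted from 20 to 320 s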); details: Recombinant KvBeta, NADPH fluorescence decrease slope, 10 min; at 10 µM; stronger effect = lower value
[6] = target: Alpha-2C adrenergic receptor (Homo sapiens) (UniProt P18825); test: compounds altering alpha2C-coupled GIRK flux – cell-based, HEK293 alpha2C/GIRK1/2, thallium flux, primary screen (AID 624;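 active = fluorescence slope after compound addition differing from the mean of all screened samples at 99.7% confidence, in either direction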;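 note: slope of fluorescence ratio to pre-addition baseline per second over 15 to 24 s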); details: thallium flux BTC fluorescence, at 10 µM, actives lie on both sides
Sequence of Alpha-2C adrenergic receptor (Homo sapiens) (P18825 whole entry, looked up): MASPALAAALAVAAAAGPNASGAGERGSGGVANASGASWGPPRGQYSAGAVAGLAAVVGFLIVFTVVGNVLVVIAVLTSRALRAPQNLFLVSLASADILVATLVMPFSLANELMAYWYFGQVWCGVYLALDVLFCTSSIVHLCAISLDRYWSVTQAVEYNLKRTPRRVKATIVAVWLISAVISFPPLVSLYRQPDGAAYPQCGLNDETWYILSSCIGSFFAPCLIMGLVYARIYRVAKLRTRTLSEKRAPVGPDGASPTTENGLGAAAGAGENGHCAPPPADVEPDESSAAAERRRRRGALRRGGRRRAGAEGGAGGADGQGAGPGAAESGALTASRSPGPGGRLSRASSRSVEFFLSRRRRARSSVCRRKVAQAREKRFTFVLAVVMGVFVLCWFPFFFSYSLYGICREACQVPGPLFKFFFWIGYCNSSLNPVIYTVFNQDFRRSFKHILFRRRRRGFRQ

[7] = blockers of RIG-like receptor reporter activation – cell-based, Sendai virus stimulus, luciferase, 10K MLSCN set, TLR/RLR signaling modifier project, primary screen (AID 602276;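 active = inhibition at or above 50% at 10 µM; inactive = inhibition below 50%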;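 note: firefly luciferase from ISG56 promoter only with Renilla not read in this screen; 0% = Sendai virus plus DMSO and 100% = medium plus DMSO without virus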); details: HEK293 RL24 IRF3 luciferase reporter, at 10 µM, stronger effect = higher value
[8] = TLR3 IRF3 reporter activation blockers – cell-based, poly I:C stimulus, luciferase, 10K MLSCN set, primary screen (AID 602277;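 active = inhibition of the reporter signal at or above 50%; inactive = inhibition below 50%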); details: HEK293-TLR3 RL24 IRF3 luciferase reporter, at 10 µM, stronger effect = higher value

Row | Compound | cell count [1] | inhibition [1] | inhibition of aggregation [2] | nuclei count [2] [%] | inhibition [3] | nuclei count [3] [%] | fluorescence slope [4] | NADPH fluorescence slope [5] | slope [6] | inhibition [7] | inhibition [8]
1 | CN(C)/C=N/c1ncnc2c1cnn2-c1ccc(C(F)(F)F)cn1 | 565 | -0.9% (inactive) | -3.8% (inactive) | 110 | 21% (inactive) | 114 | -0.583 (inactive) | -4.6e-05 (inactive) | 0.0102 (inactive) | -45.2% (inactive) | -118% (inactive)
2 | COCCn1nnnc1CN(Cc1cccnc1)Cc1cc2cc(OC)ccc2[nH]c1=O | 670 | -10.6% (inactive) | -13.1% (inactive) | 122 | -11.6% (inactive) | 107 | -0.605 (inactive) | -3.4e-05 (inactive) | 0.00315 (inactive) | 14.3% (inactive) | 25.2% (inactive)
3 | CC(=O)N1CCN(c2ccc(S(=O)(=O)N3CCCCC3)cn2)CC1 | 719 | 0.8% (inactive) | 4.2% (inactive) | 101 | -6.8% (inactive) | 132 | -0.591 (inactive) | 1.1e-05 (inactive) | 0.00522 (inactive) | 6.79% (inactive) | 8.53% (inactive)
4 | Cc1ccc(N=Cc2ccc(O)cc2O)cc1F | 334 | -13.8% (inactive) | 0.1% (inactive) | 113 | -98.5% (inactive) | 107 | -0.395 (inactive) | -0.000134 (inactive) | 0.00518 (inactive) | 13% (inactive) | 23.4% (inactive)
5 | Cc1oc(-c2ccccc2Cl)nc1CSCC(=O)N1CCCC1 | 319 | 9.3% (inactive) | 19.4% (inactive) | 91.6 | 62.6% (active) | 102 | -0.572 (inactive) | 5.9e-06 (inactive) | 0.00514 (inactive) | -10.3% (inactive) | 8.17% (inactive)
6 | Cc1ccc(OCc2nnc(SCC(=O)N3CCOCC3)n2C)cc1 | 594 | -12.9% (inactive) | 6.8% (inactive) | 104 | -58.9% (inactive) | 116 | -0.372 (inactive) | -1.9e-05 (inactive) | 0.00543 (inactive) | -1.5% (inactive) | 6.14% (inactive)
7 | CCCCCn1c(CN2CCN(C(=O)OCC)CC2)nc2c1c(=O)[nH]c(=O)n2C | 245 | 0.8% (inactive) | 10.4% (inactive) | 105 | 16.4% (inactive) | 78.3 | -0.564 (inactive) | 7.1e-06 (inactive) | 0.00615 (inactive) | 28.1% (inactive) | 19.9% (inactive)
8 | Cc1cc(NC(=O)c2ccc3c(c2)C(=O)N(Cc2cccnc2)C3=O)no1 | 770 | -6.4% (inactive) | 1.8% (inactive) | 107 | -127% (inactive) | 128 | -0.615 (inactive) | 1.2e-05 (inactive) | 0.00422 (inactive) | -5.06% (inactive) | -11.7% (inactive)
9 | COc1cc(OC)nc(NC(=O)CSc2nc3ccccc3o2)n1 | 740 | -0.3% (inactive) | -30.6% (inactive) | 102 | -18.2% (inactive) | 107 | -0.609 (inactive) | -2.6e-05 (inactive) | 0.00329 (inactive) | 12.8% (inactive) | -3.75% (inactive)
10 | CN(CCCNC(=O)c1cn(C)c2ccc(S(=O)(=O)N(C)C)cc2c1=O)c1ccccc1 | 596 | -4.5% (inactive) | -18.9% (inactive) | 37.6 | 39.4% (inactive) | 94.2 | -0.582 (inactive) | -7.6e-06 (inactive) | 0.00499 (inactive) | 15.4% (inactive) | 7.91% (inactive)
11 | N#Cc1nc(-c2ccco2)oc1NCc1ccco1 | 658 | -9.1% (inactive) | -10.1% (inactive) | 120 | -12.2% (inactive) | 98.2 | -0.375 (inactive) | 5.2e-05 (inactive) | 0.00582 (inactive) | -2.68% (inactive) | -30.9% (inactive)
12 | O=C(CSc1nc2ccccc2s1)N1CCOCC1 | 330 | 0.5% (inactive) | -12.6% (inactive) | 105 | -38.9% (inactive) | 118 | -0.525 (inactive) | -1.9e-05 (inactive) | 0.00424 (inactive) | -27.4% (inactive) | -58.1% (inactive)
13 | COC(=O)c1[nH]c2c(c1C)C(=O)CC(c1cc(OC)ccc1OC)C2 (centres undefined) | 546 | -4.2% (inactive) | 30.2% (inactive) | 81 | -36.2% (inactive) | 114 | -0.573 (inactive) | -1.2e-05 (inactive) | 0.00652 (inactive) | 38.3% (inactive) | 21.5% (inactive)
14 | Cn1ccnc1SCC(=O)Nc1ccc2ccccc2c1 | 228 | 9.6% (inactive) | 13.5% (inactive) | 120 | -14.1% (inactive) | 105 | -0.519 (inactive) | -4.1e-05 (inactive) | 0.00777 (inactive) | 2.61% (inactive) | -32.6% (inactive)
